{"source": "paper PMC4336329", "about": "(PLoS ONE, 2015)", "note": "Out of some 310,000 compounds screened, about 14,000 (4.5%) showed an effect of 50% or more. The effect is printed as a negative number. This excerpt belongs to a sample that is enriched for strong results.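 Also: peak tail current of the secondary pulse compared with the same well before compound.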"}
{"molecular_target": "human ether-à-go-go-related gene (hERG) potassium channel (human, UniProt Q12809)", "sequence (Q12809 whole entry, looked up)": "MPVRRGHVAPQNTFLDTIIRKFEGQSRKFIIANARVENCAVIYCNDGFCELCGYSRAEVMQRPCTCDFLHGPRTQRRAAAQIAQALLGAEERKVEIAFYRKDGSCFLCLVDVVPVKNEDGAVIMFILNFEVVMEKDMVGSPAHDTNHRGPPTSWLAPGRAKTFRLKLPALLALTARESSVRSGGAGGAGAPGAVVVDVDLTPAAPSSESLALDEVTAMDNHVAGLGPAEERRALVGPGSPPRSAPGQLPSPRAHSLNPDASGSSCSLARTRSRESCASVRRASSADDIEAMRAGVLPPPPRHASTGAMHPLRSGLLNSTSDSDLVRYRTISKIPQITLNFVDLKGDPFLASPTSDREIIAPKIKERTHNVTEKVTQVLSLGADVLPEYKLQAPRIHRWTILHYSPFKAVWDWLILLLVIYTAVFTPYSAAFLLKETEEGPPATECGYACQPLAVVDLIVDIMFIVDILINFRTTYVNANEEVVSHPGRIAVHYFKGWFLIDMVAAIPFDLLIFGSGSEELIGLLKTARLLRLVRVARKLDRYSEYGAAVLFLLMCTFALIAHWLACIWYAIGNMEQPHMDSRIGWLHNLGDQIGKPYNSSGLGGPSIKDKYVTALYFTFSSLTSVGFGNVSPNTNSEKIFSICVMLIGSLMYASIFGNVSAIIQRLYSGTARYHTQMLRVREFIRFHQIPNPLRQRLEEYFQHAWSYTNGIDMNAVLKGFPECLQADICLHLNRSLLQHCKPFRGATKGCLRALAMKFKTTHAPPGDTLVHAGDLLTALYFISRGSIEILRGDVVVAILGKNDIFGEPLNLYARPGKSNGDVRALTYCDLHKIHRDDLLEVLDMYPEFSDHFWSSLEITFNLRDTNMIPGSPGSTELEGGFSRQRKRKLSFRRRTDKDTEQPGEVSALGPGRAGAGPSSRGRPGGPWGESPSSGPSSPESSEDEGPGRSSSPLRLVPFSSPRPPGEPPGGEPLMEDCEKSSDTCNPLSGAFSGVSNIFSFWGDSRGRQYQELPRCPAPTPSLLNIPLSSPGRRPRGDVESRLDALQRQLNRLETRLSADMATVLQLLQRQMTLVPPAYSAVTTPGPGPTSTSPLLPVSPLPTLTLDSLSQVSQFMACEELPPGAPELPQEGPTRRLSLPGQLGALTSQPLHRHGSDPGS", "assay": "primary screen, population patch clamp on CHO cells stably expressing hERG; higher = less effect of the substance", "units": {"hERG current change (%, negative = inhibition) at 10uM": "%"}}
{"smiles": "NC(=O)c1ccc[n+](CC(=O)OCCC23CC4CC(CC(C4)C2)C3)c1.[Cl-]", "hERG current change (%, negative = inhibition) at 10uM": 11.8}
{"smiles": "Cc1ccccc1CC1(CO)CCCN(C(=O)c2cc(-c3ccccc3)no2)C1", "note": "(centres unmarked)", "hERG current change (%, negative = inhibition) at 10uM": 2.91}
{"smiles": "O=C(N/N=C/c1ccc(OC(=O)c2cccc(Br)c2)cc1)c1cccnc1", "hERG current change (%, negative = inhibition) at 10uM": 11.4}
{"smiles": "COc1ccc(CCN(C)Cc2ccc(OC)c(OCc3ccccc3)c2)cc1OC", "hERG current change (%, negative = inhibition) at 10uM": -81.6}
{"smiles": "Cc1cccc(NC(=O)CCN2CCCC(C)C2)c1.Cl", "note": "(centres unmarked)", "hERG current change (%, negative = inhibition) at 10uM": 1.45}
{"smiles": "COc1cc(NC(=O)c2ccnc(N)c2)cc(C(=O)Nc2cccc(C(F)(F)F)c2)c1", "hERG current change (%, negative = inhibition) at 10uM": -31.3}
{"smiles": "Nn1c(Cc2cccc3ccccc23)nnc1SCC(=O)N1CC(=O)Nc2ccccc21", "hERG current change (%, negative = inhibition) at 10uM": 7.01}
{"smiles": "COc1cc(CN(C)CCc2ccccc2)ccc1OCc1ccccc1", "hERG current change (%, negative = inhibition) at 10uM": -72}
{"smiles": "COc1ccc(-n2nc3c(c2NC(=O)c2ccc(S(=O)(=O)N4CCOCC4)cc2)CS(=O)(=O)C3)cc1", "hERG current change (%, negative = inhibition) at 10uM": 14.6}
{"smiles": "CCN1C2=NCCCN2c2ccccc21.Cl", "hERG current change (%, negative = inhibition) at 10uM": 1.64}
{"smiles": "O=C(CN1CCN(c2ccc(C(F)(F)F)cn2)CC1)Nc1ccc2c(c1)OCO2", "hERG current change (%, negative = inhibition) at 10uM": -14}
{"smiles": "CCN(CC)CCOC(=O)C(Cc1ccco1)Cc1cccc2ccccc12.O=C(O)C(=O)O", "note": "(centres unmarked)", "hERG current change (%, negative = inhibition) at 10uM": -76.8}
{"smiles": "CSc1ccc(CN(C)CC(=O)NCCc2ccccc2)cc1", "hERG current change (%, negative = inhibition) at 10uM": -35.5}
{"smiles": "CCOC(=O)C1(CC2CC2)CCN(Cc2ccc(C(=O)OC)cc2)CC1", "hERG current change (%, negative = inhibition) at 10uM": -57}
{"smiles": "CSc1ccc(CNCC2CCCO2)cc1.Cl", "note": "(centres unmarked)", "hERG current change (%, negative = inhibition) at 10uM": 2.99}
{"smiles": "CCN(CC)C(=O)CSC1=C(C#N)C(c2cccs2)C=C(C)N1", "note": "(centres unmarked)", "hERG current change (%, negative = inhibition) at 10uM": 14.1}
{"smiles": "CN(C(=O)c1ccccc1OC1CCN(S(C)(=O)=O)CC1)C1CCOC1", "note": "(centres unmarked)", "hERG current change (%, negative = inhibition) at 10uM": 11.7}
{"smiles": "Cc1cccc(-c2n[nH]c(=S)n2/N=C/c2ccco2)c1", "hERG current change (%, negative = inhibition) at 10uM": 2.87}
{"smiles": "Cc1ccc(C)c(-c2cc(C(=O)Nc3cccc(C(=O)O)c3)c3ccccc3n2)c1", "hERG current change (%, negative = inhibition) at 10uM": 20.3}
{"smiles": "CC(NCc1ccccc1)C1COc2ccccc2O1", "note": "(centres unmarked)", "hERG current change (%, negative = inhibition) at 10uM": 2.12}
{"smiles": "Cc1nn(C)c(C)c1/C=N/NC(=O)c1csc2ccccc12", "hERG current change (%, negative = inhibition) at 10uM": -2.45}
{"smiles": "OCCC1CN(Cc2cccc(F)c2F)CCN1CCc1ccccc1", "note": "(centres unmarked)", "hERG current change (%, negative = inhibition) at 10uM": -55.3}
{"smiles": "CC(=O)Nc1scc(-c2ccccc2)[n+]1-c1ccc(C)cc1.[Br-]", "hERG current change (%, negative = inhibition) at 10uM": 1.06}
